Data: the supplement of paper PMC6555819

System: VDR:RXRa (NR concentration 270 nM, RXRa partner concentration 90 nM)
Test: PBM binding z-score (relative to random genomic background probes); higher = stronger binding; sequences stand for … in GC…GCGATTGACAGCGTAGAATGAAGG
Method: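 Protein-binding microarray (Agilent 4x180K custom design, double-stranded 60-nt probes: 5' GC cap, 34-nt variable region, 24-nt constant primer region; full probe sequence given). Purified or IVT nuclear receptor:RXRα heterodimers (3:1 NR:RXRα, mostly 270:90 nM) or homodimers were incubated for 1 h in PBS with 2% milk and no ligand, then detected with Alexa488 antibodies. Fluorescence from o1-orientation probes (~5 replicates averaged) was converted to z-scores against 500 random hg19 background probes. Variable regions are seed direct-repeat (DR0–DR5) sites, all their single-nucleotide variants and half-site ablations.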

Sequence	PBM binding z-score
ACTTATGGGTCAACGAGGTTATAGCACGCGTATA	7.43
TAGCCTAGGTCATTCAGGTGCCAGTATAGAAAGC	3.1
ACAGACAGGTGAGTGAAGGTAACTCTGCTGGACG	-0.344
CGTCCATGGTCATAGGAGGTCAGTGAAGACAGAT	2.94
GCTGCTAGGTCAACTGATGGTCAGTTAAAGCTCG	1.85
AGTCAAAGTTCATCTAGGTACCGTAAGATATGCT	4.98
CCTAGCAGGCCAATCTGGGTGACTCAAGGCTTGA	-0.769
AATACACGGTCATCGTAGGCCAGAGTACGCACAG	0.576
GATCCAGGGTCAAGGCCAGAGTACGCGTATTGAT	4.58
CGTCCAAGATCAAAGGTCAGTGAAGAGATGACGG	3.08
AGAGTGAGGTTAAGATCAGGGAAACAGAATACAT	1.62
TCCAGTAGGTTAGTCGGGGCATTCAGCCAACATA	2.47
GCTTTCGGGTCAAAGGTTATAGCATGAATAGAAT	5.79
ATCGAAATGTCGAGGTGAGTATAGAGAAAGGGAA	-0.253
GCTGCTAGGTCAACGGATGGTCAGCTAAAGCTCG	0.92
GATACAGGGTCCGCTAGAGGCCAGAGTATGGAAA	-0.544
CCTCGGAGGACAACAGGAGGTCAGAGATGCCAGA	2.29
GCGACTGGGGCAAAGCACGTTACCATAAGGTTGG	-0.469
CCGAGTAGGTTATGGGGCATGCAGGCAACGGTGA	-0.196
GCAGACAGGTGAAACGCACGTAACTCAGGGTGGC	-0.568

Sequence	PBM binding z-score
CGAACTAGGTCATCCAAGACAGTGAATACATTGA	2.57
ACTATTCGTTGAGACGAGGGCAACCGATAGGTTG	0.454
GTGACTGGGGCATCAGCAGGTTACCATAACTTAA	0.163
CCTTACGGGTCACTGACAGGCTATAGCATTTGGA	3.07
ATCTGTAGGTTAAGGGTCATTCAGGTTGGTTCGC	5.77
CGTCCAAGGTGAGCAGGTCAGTGAAAGCGACGTG	0.0617
AGAATGAGGTTAAAATCAGGGAAACAGAATACAT	1.33
GGAACGAGGGCACAGTTGATAGCATCTGTCGACG	0.453
GCTCGGAGGACAAGGTCTGAGCTTTGTCCGTAGA	-0.681
CGAACGAGGGGATGAGTTGATAGCAAATGCCGAT	-0.189
CCTACTGGGCCACGAAAGGTCATTTATTCAGTGA	4.27
GGAACGTGGGCAAAGTTGATAGCATCTGTCGACG	-0.399
TCCATTAGTTGATTAGGGCAACCGAAACAGCGGA	0.545
TCGAGTAGGTTTCCAATGGGGCATTCAGCTTTCT	-0.464
CCGAGTAGGTTATTGGGCATTCAGGCAACGGTGA	-0.494
TCTGCTAGGTCAAGGATGGTCAGCTAATCTGCTA	1.18
CCTGCTGGGCCATTCAGAGGTCATTGATCATATG	4.03
TCAAACAGGTGAAGGTAACTCAGGTACGCAGTCG	1.13
CGTCCACGGTCAAAGGTCAGTGAAGAGATGACGG	3.76
GCTGCTAAGTCAACTGATGGTCAGCTAAAGCTCG	-0.619
